# Inconclusive results are not listed. Entries that show only a call come without a potency. Active and inactive are the calls of the source. Calls follow the shape of the dose curve; as a rule, active = well fitted activation curve with a large enough effect; inconclusive = small, poorly fitted or top-dose-only effect; inactive = flat fitted curve, though single readings scatter.
# Test: qHTS Assay for NPC1 Promoter Activators: Initial hit validation from the primary screen
# Conditions: Huh7 NPC1 promoter-luciferase reporter, luminescence, 24 h; series mostly up to 46.1 µM
# In short: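 Huh7 cells stably carrying NPC1 promoter-luciferase, 1500 cells per well in OP-MEM I with 10% FBS; compounds added after 2 hours and incubated 24 hours at 37C. Luminescence read 10 minutes after Amplite luciferase reagent.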
# Potency is read from the fitted curve at half-maximal effect.
row,SMILES,Potency
1,O=C(c1cccc(Oc2ccc([N+](=O)[O-])cc2)c1)N1CCOCC1,inactive
2,O=C(NNC(=O)C1COc2ccccc2O1)c1ccccc1O (stereo not drawn),inactive
3,CCCNC(=O)C1CCN(S(=O)(=O)c2ccc3[nH]c(=O)ccc3c2)CC1,inactive
4,COc1cccc(NC(=O)CN2C(=O)CSc3ccc(S(=O)(=O)N4CCC(C)CC4)cc32)c1,inactive
5,Cc1cc(C)cc(N(CC(=O)NC2CCCC2)C(=O)CNC(=O)c2ccco2)c1,inactive
6,Cc1ccc(CNC(=O)Nc2ccc(C)cc2)cc1,25000 nM (active)
7,O=C(C1COc2ccccc2O1)N1CCN(S(=O)(=O)c2ccccc2)CC1 (stereo not drawn),inactive
8,Cc1nnc2n(c1=O)N=C(c1ccc(Cl)cc1)CS2,1120 nM (active)
9,COc1ccccc1N(C(=O)c1snc(C(N)=O)c1N)C(C(=O)NC1CCCCC1)c1cccc(OC)c1OC (stereo not drawn),inactive
10,COc1ccc(OC)c(S(=O)(=O)N2CCN3CCCC3C2)c1 (stereo not drawn),inactive
11,CCOC(=O)CSc1nc2cc3c(cc2cc1C#N)OCO3,888 nM (active)
12,CC(=O)c1cccc(NC(=O)N2CCOCC2)c1,inactive
13,COCCNC(=O)CN1C(=O)NC(c2ccccc2)(c2ccccc2)C1=O,inactive
14,COc1ccc(-n2c(N)c(C(=O)NCc3ccco3)sc2=S)cc1,inactive
15,CCOC(=O)c1ccccc1NC(=O)CSc1nnc(Cc2cccn2C)n1-c1ccc(F)cc1,inactive
16,CC1CC(C)CN(CC(=O)N2CCOCC2)C1 (stereo not drawn),inactive
17,CCC(C)(C)NC(=O)C(c1ccc(OC)cc1)N(Cc1cccs1)C(=O)CCC(=O)Nc1cc(C)on1 (stereo not drawn),inactive

row,SMILES,Potency
1,O=C(CCCOc1ccc(Cl)cc1)N1CCCCC1,25000 nM (active)
2,COc1ccccc1NC(=S)NCc1ccc(Cl)cc1,inactive
3,COc1ccc(NC(=O)CSc2ccc([N+](=O)[O-])cc2)cc1S(=O)(=O)N1CCOCC1,inactive
4,COc1ccc(C(c2nnnn2CCc2ccccc2)N2CCN(C3CCCC3)CC2)cc1 (stereo not drawn),inactive
5,COC(=O)c1ccccc1S(=O)(=O)NNC(=O)Nc1ccccc1,12500 nM (active)
6,Cc1ccc(NC(=O)c2ncc(Cl)c(Cl)c2Cl)cc1C,inactive
7,Cn1c(CCN2CCN(c3ccccc3)CC2)nc2cc(NC(=O)c3ccco3)ccc21,inactive
8,O=CN1CCN(C(=O)c2ccccc2Cl)CC1,inactive
9,CCCOP(=O)(c1ccc(N(C)C)cc1)C(O)c1cccnc1 (stereo not drawn),inactive
10,O=C(CSc1nnc(-c2ccccn2)o1)Nc1ccccc1F,1120 nM (active)
11,COc1ccc2oc(=O)c(C(=O)NC(C)c3ccccc3)cc2c1 (stereo not drawn),inactive
12,COc1ccc(NC(=O)Nc2ccc(Cc3ccncc3)cc2)cc1OC,inactive
13,CC(=O)[C@@H]1[C@@H](C(=O)c2ccc(C)cc2)[C@]2(C(=O)Nc3ccccc32)[C@H]2C=Cc3cc(F)ccc3N12,inactive
14,O=C(CCS(=O)(=O)c1ccccc1)Nc1ccc(-c2nc3ccccc3s2)cc1,158 nM (active)
15,CCC(=O)Nc1cc(-c2cc3ccccc3oc2=O)ccc1OC,1120 nM (active)
16,C=CCc1ccc(OCCOCCNCCOC)c(OC)c1,inactive

# Source: PubChem BioAssay AID493203 (National Center for Advancing Translational Sciences (NCATS), 2011)
